# In PubChem BioAssay AID620 (Sanford-Burnham Center for Chemical Genomics, 2007):
# Among all 87,000 compounds or so, about 360 (0.41%) were called active. What follows is part of a selection rich in actives, with near analogues and random picks from the rest. A number with no mark means an inactive call. Cut-off read from the data, not from the text of the source: active = cytotoxicity above about 50%; inactive = the rest.
# Assay: cytotoxicity in HT1080 fibrosarcoma cells, cell-based, fluorescence readout (AID 620);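 note: cells exposed to compound overnight then 4 h with Alamar Blue; 0% = vehicle DMSO and 100% = killing control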
# Details: HT1080 viability, at 10 µM, active compounds read high
row,SMILES,cytotoxicity
1,CN1C(=O)CSc2ccc(NC(=O)N3CCc4ccccc43)cc21,64.2% (active)
2,Cc1cc(C(=O)CSc2nnc(-c3cccs3)n2Cc2ccccc2)c(C)n1C,4.7%
3,COc1ccc(OC)c(NC(=O)CN2C(=O)c3ccccc3S2(=O)=O)c1,-3.4%
4,CCCOC(=O)c1[nH]c2c(c1C)C(=O)CC(c1cccs1)C2 (stereo unspecified),66.7% (active)
5,Cc1ccc(N2CCN(S(=O)(=O)c3ccc(F)cc3)CC2)c(C)c1,-3.9%
6,COc1cccc(N2CCN(c3ncnc4c3[nH]c3ccc(F)cc34)CC2C)c1 (stereo unspecified),54.2% (active)
7,O=C(NCC(c1cccnc1)N1CCN(c2ccccc2)CC1)OCc1ccccc1 (stereo unspecified),3.4%
8,CCn1c(SCC(=O)O)nnc1C1CCCCC1,3.3%
9,O=C(CNC(=O)c1ccc(Br)o1)Nc1cccc(-c2cnc3ccccc3n2)c1,-7.7%
10,O=C(NCc1ccccc1)C1(c2ccccc2)CCN(S(=O)(=O)c2ccccc2)CC1,-1.9%
11,CCOc1ccc(-c2cc(C(=O)N3CCN(C)CC3)c3ccccc3n2)cc1,3.8%
12,Cc1nn(-c2ccccc2)c2sc(C(=O)OCN3C(=O)c4ccccc4C3=O)cc12,-4%
13,CCSc1nnc(NC(=O)c2ccc(Br)s2)s1,68.3% (active)
14,Oc1cccc2ccc(Nc3ccccn3)nc12,60.9% (active)
15,Cc1cc(NC(=O)CCCSc2nc(-c3ccco3)cc(C(F)(F)F)n2)no1,2.7%
16,O=C(C1CCCN1S(=O)(=O)c1ccc(Cl)c(Cl)c1)N1CCCCC1 (stereo unspecified),-5%
17,COc1ccccc1-c1cc(C(=O)Nc2cccnc2)no1,58.1% (active)
18,CCC(=O)N1c2ccccc2NC2=C(C(=O)CCC2)C1c1cccnc1 (stereo unspecified),-7%
19,COc1ccc(S(=O)(=O)Nc2cc(Cl)ccc2OC)cc1,70.9% (active)
20,CCOc1ccc(N2C(=O)CSC23CCCCC3)cc1,-10.8%
21,Cc1ccc(S(=O)(=O)Nc2cccc3ncccc23)s1,54.9% (active)
22,COc1cccc(-c2nnc(SCC(N)=O)n2-c2ccc(Cl)cc2)c1,-0.4%
23,OCCN1CCN(Cc2cc(Cl)c3cccnc3c2O)CC1,-4.1%
24,O=C1C2ON(c3ccc(Br)cc3)C(c3cccnc3)C2C(=O)N1C1CCCCC1 (stereo unspecified),1.2%

row,SMILES,cytotoxicity
1,Cc1ccc2nc(N/N=C\c3ccc([N+](=O)[O-])o3)nc(-c3ccccc3)c2c1,13.6%
2,COc1cc(C)c(C(C)C)cc1S(=O)(=O)n1ccnc1,-1.7%
3,OCCN1CCN(CCCN2c3ccccc3Sc3ccc(Cl)cc32)CC1,22.8%
4,CCOc1cc(C2CC(=O)Nc3cc(C)c(C)cc32)ccc1O (stereo unspecified),-0.2%
5,Cc1ccc(-c2cc(NC(=O)CCl)n(-c3ccccc3)n2)cc1,60.4% (active)
6,CCOC(=O)c1c(C)sc2c1N(C(=O)CN1CCOCC1)c1cc(Cl)ccc1S2,12.4%
7,CN1CCN(C(=O)c2ccc(C3SCC(=O)N3Cc3ccco3)cc2)CC1 (stereo unspecified),-8.2%
8,O=C(Nc1ccc2nc(-c3cccs3)[nH]c2c1)c1cccs1,17%
9,CCOc1ccccc1C1CC(=O)NC2=C1C(=O)CCC2 (stereo unspecified),11.2%
10,CCN1CCN(Cc2nc3c(c(=O)[nH]c(=O)n3C)n2Cc2ccccc2Cl)CC1,4.2%
11,CCC1=C(C)N(CCCC(=O)O)C(=O)NC1c1cccc(Cl)c1Cl (stereo unspecified),-11.7%
12,CCn1ncc(Br)c1C(=O)Nc1ccc(C(=O)OC(C)C)cc1,-9.8%
13,CCOC(=O)c1c(NC(=O)CCl)sc(C(=O)N(CC)CC)c1C,53.8% (active)
14,CCOc1ccc(N(C(=O)Cn2nnc3ccccc32)C(C(=O)NC(C)(C)CC)c2cccn2C)cc1 (stereo unspecified),15%
15,Cc1ccccc1NS(=O)(=O)c1ccc(F)cc1,6.2%
16,CCn1cnc2scc(-c3ccccc3)c2c1=O,6%
17,Cc1ccc(NC(=O)/C(C#N)=C/c2cccs2)c(C)c1,-7.9%
18,Cc1cc(=O)[nH]c(-n2nc(C)cc2C)n1,-0.8%
19,Cn1c(SCC(=O)NCCNC(=O)CSc2nnc(C(F)(F)F)n2C)nnc1C(F)(F)F,5.9%
20,O=C(Nc1ccc(N2CCOCC2)c(Cl)c1)c1cc2ccccc2o1,89.6% (active)
21,O=C(CSc1ncn[nH]1)Nc1ccccc1Sc1ccc(Cl)cc1,41.7%
22,COCCNC(=O)C(c1cccs1)N(C(=O)Cn1nnc2ccccc21)c1ccccc1 (stereo unspecified),2.1%
23,CCOc1ccccc1N1CCN(C(=O)C2c3ccccc3Oc3ccccc32)CC1,-0.5%
24,CCC(C)NC(=O)CNS(=O)(=O)c1ccc(C)cc1 (stereo unspecified),1.4%

row,SMILES,cytotoxicity
1,CC(=O)Nc1ccc(S(=O)(=O)N2CCCc3ccccc32)cc1,23.1%
2,Cc1ccc(-c2noc(-c3ccccc3C(=O)N3CCOCC3)n2)cc1,-2.2%
3,CC(C)c1ccc(NC(=S)NCc2cccs2)cc1,-17.4%
4,CCc1ccc(C2(O)CC(C(F)(F)F)=NN2C(=O)Cc2ccc([N+](=O)[O-])cc2)cc1 (stereo unspecified),2.2%
5,CCN(CC)c1ccc(NC(=O)c2cccc(OC)c2)c(C)c1,16.9%
6,CCOc1ccc(C2=Nn3c(nnc3-c3ccc(OC)cc3)SC2)cc1,38%
7,CCCC(=O)N1CCN(c2ccc(NC(=O)c3cc4ccccc4o3)cc2Cl)CC1,69.8% (active)
8,CCOC(=O)C1CCCN(Cc2ccccc2OCC)C1 (stereo unspecified),8.9%
9,COc1cc(-c2nnc3n2N=C(c2ccccc2)CS3)cc(OC)c1OC,66.9% (active)
10,CCOc1ccc(NC(=O)c2cc3cc4ccc(OC)cc4nc3o2)cc1,-4.9%
11,CSc1nc(-c2ccc(Cl)cc2)nn1S(=O)(=O)c1ccc(Cl)cc1,-13%
12,COc1ccc(C(=O)N2CCN(C(=O)c3cc(OC)c(OC)c(OC)c3)CC2)cc1,-0.7%
13,O=C(NCc1ccco1)C1CCC(CNS(=O)(=O)c2cccc3cccnc23)CC1 (stereo unspecified),-8.6%
14,CN(C)S(=O)(=O)c1ccc(S(=O)(=O)N(Cc2ccco2)Cc2ccccc2Cl)cc1,-1.9%
15,Nc1cccc(-c2nc3ccccc3[nH]2)c1,-3.9%
16,CCn1ncc(C2=NOC(C(=O)NCc3ccc(Cl)cc3)C2)c1C (stereo unspecified),71.2% (active)
17,Cc1c(NC(=O)c2ccc(=O)oc2)c(=O)n(-c2ccccc2)n1C,32.6%
18,CC1=CC(C)(C)N(C(=O)C(C)N2C(=O)c3ccccc3C2=O)c2ccc(C)cc21 (stereo unspecified),5.3%
19,Cc1cc(=O)[nH]c(N2CCc3ccccc3C2)n1,1.4%
20,COC(=O)c1ccc(OC(=O)c2ccc(OCc3c(C)noc3C)c(OC)c2)cc1,-2%
21,CC(=O)N1CCN(Cc2ccc(Br)s2)CC1,-4.4%
22,COc1ccc(C(=O)c2ccc(OC)c(N)c2)cc1N,53.8% (active)
23,O=c1cc(-c2ccccc2)[nH]c2ccccc12,67.1% (active)
24,CCc1ccc2c(c1)[C@]1(C(=O)N2)[C@@H]2C(=O)N(Cc3ccccc3)C(=O)[C@@H]2[C@@H]2CCCN21,-2.5%

row,SMILES,cytotoxicity
1,O=C(CSCc1c(Cl)cccc1Cl)NCc1ccco1,6.4%
2,COc1ccc(C(N)=O)cc1N,2.5%
3,Cc1ccc(NC(=O)CN(C)c2ccc(S(=O)(=O)N3CCN(C)CC3)cn2)cc1,-4.8%
4,O=C(CN1CCc2ccccc2C1)Nc1ccc(Br)cc1,-3.2%
5,CCOC(=O)CS(=O)(=O)c1nc(-c2ccc(F)cc2)cc(C(F)(F)F)n1,56.6% (active)
6,CC(=O)c1ccc(Oc2cc(C)nc(NCc3ccccc3)n2)cc1,-1%
7,CNC(=O)c1ncnnc1N(C)C(=O)NCc1ccccc1,-2.1%
8,CCOC(=O)c1sc(Nc2ccccc2)nc1C,15%
9,O=C(O)CCc1ccc(-c2cccs2)n1CCC(=O)O,-6.8%
10,CC(C)Cc1cc(C(=O)Nc2cc(Cl)ccc2Cl)no1,1.8%
11,CCOC(=O)CNc1c(-c2ccc(OC)cc2)nc2ccc(Cl)cn12,73.3% (active)
12,O=C(NCc1ccccn1)C1CCCN(Cc2cnn(-c3ccccc3)c2-n2cccc2)C1 (stereo unspecified),-8.2%
13,Cc1cc(C)n(Cc2ccccc2F)c(=O)c1C#N,4.8%
14,COC(=O)c1ccccc1NC(=O)CN(c1cc(OC)ccc1OC)S(C)(=O)=O,-6.6%
15,CC1(C)CC(=O)C(C2C3=C(CC(C)(C)CC3=O)Oc3ccccc32)=C(O)C1 (stereo unspecified),-2.6%
16,CCN(Cc1ccccc1)S(=O)(=O)c1ccc(S(=O)(=O)N(Cc2ccccn2)Cc2ccco2)cc1,11.3%
17,Clc1ccc2c(c1)C1=C(C(c3ccncc3)O2)C(c2ccc(Br)cc2)n2ncnc2N1 (stereo unspecified),50.7% (active)
18,c1ccc(CNc2nc3ccccc3[nH]2)cc1,4.5%
19,COc1ccc(-n2nnnc2-c2cccc(OC)c2)cc1,48.1%
20,Cc1occc1-c1nnc(SCC(=O)c2ccc(F)cc2)n1Cc1ccco1,-0.9%
21,Cc1noc(C)c1C(=O)N1CCN(CCc2ccccc2)CC1,-0.7%
22,Cc1oc2cc(O)cc(C)c2c(=O)c1-c1cnn(-c2ccccc2)c1,33.9%
23,O=C(OCn1ncc(Br)c(Br)c1=O)c1ccccc1Cl,40%
24,COCCn1c(SCC#N)nnc1-c1ccccc1,22.4%
